PubChem BioAssay AID1159580 (chemical genetic matrix, 2015)
The whole screen tested about 5,500 compounds, of which about 2,000 (36%) were called active. Another 18% or so got no clear call; they are omitted. No stated cut-off is given here; in the data, active means normalized growth mostly below about 0.91 (no sharp cut-off); inconclusive means no clear call, values can overlap the other calls; inactive means mostly above about 0.92. The list shows a part of the results.

Experiment: chemical genetic growth profiling, strain panel (AID 1159580);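 further: tested at 20 µM; growth read once vehicle control cultures reached saturation at 30 °C; 1 = growth at the plate median or of vehicle wells; lower values mean less growth of the strain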
Conditions: S. cerevisiae deletion strains, growth OD

Measured: normalized growth

O=C(Cc1cccs1)NC1C(=O)N2C(C(=O)[O-])=C(C[n+]3ccccc3)CSC12 (stereo unspecified)
inactive: locus YAL013W, strain DEP1, hits give low values 1.01 | locus YAL021C, strain ccr4, hits give low values 0.966 | locus YAL026C, strain drs2, hits give low values 0.989 | locus YAL030W, strain snc1, hits give low values 0.994 | locus YBL061C, strain skt5, hits give low values 0.995 | locus YBR009C, strain hhf1, hits give low values 0.981 | locus YBR021W, strain FUR4, hits give low values 1 | locus YBR023C, strain chs3, hits give low values 0.993 | locus YBR171W, strain sec66, hits give low values 0.975 | locus YBR229C, strain ROT2, hits give low values 0.99 | locus YBR231C, strain swc5, hits give low values 0.985 | locus YBR279W, strain paf1, hits give low values 0.996 | locus YCL011C, strain gbp2, hits give low values 0.997 | locus YCL016C, strain dcc1, hits give low values 0.991 | locus YCL029C, strain bik1, hits give low values 1 | locus YCL069W, strain vba3, hits give low values 0.991 | locus YCR088W, strain abp1, hits give low values 0.982 | locus YDL005C, strain med2, hits give low values 0.968 | locus YDL035C, strain GPR1, hits give low values 0.998 | locus YDL040C, strain nat1, hits give low values 0.983 | locus YDL074C, strain BRE1, hits give low values 1.01 | locus YDL101C, strain DUN1, hits give low values 1.02 | locus YDL134C, strain PPH21, hits give low values 1 | locus YDL185W, strain tfp1, hits give low values 0.991 | locus YDL192W, strain arf1, hits give low values 0.992 | locus YDR001C, strain nth1, hits give low values 0.996 | locus YDR069C, strain doa4, hits give low values 0.964 | locus YDR101C, strain arx1, hits give low values 1.01 | locus YDR137W, strain rgp1, hits give low values 0.988 | locus YDR159W, strain sac3, hits give low values 0.962 | locus YDR162C, strain NBP2, hits give low values 1.01 | locus YDR195W, strain ref2 1.01 | locus YDR297W, strain sur2, hits give low values 0.989 | locus YDR318W, strain mcm21, hits give low values 0.998 | locus YDR334W, strain swr1, hits give low values 0.993 | locus YDR335W, strain msn5, hits give low values 0.996 | locus YDR388W, hits give low values 0.99 | locus YDR392W, strain spt3, hits give low values 0.994 | locus YDR502C, strain sam2, hits give low values 0.985 | locus YEL003W, strain gim4, hits give low values 0.969 | locus YEL037C, strain rad23, hits give low values 1 | locus YEL061C, strain CIN8 (second series), hits give low values 1 | locus YEL061C, strain CIN8, hits give low values 1.01 | locus YER015W, strain faa2, hits give low values 0.983 | locus YER016W, strain bim1, hits give low values 0.983 | locus YER110C, hits give low values 0.992 | locus YER111C, strain swi4, hits give low values 0.96 | locus YER155C, strain BEM2 (second series), hits give low values 0.987 | locus YER155C, strain BEM2, hits give low values 1 | locus YER167W, strain BCK2, hits give low values 0.991 | locus YFR010W, strain ubp6, hits give low values 0.986 | locus YGL078C, strain dbp3, hits give low values 0.99 | locus YGL086W, strain mad1, hits give low values 0.999 | locus YGL167C, strain pmr1, hits give low values 0.985 | locus YGL173C, strain kem1, hits give low values 0.982 | locus YGL227W, strain vid30, hits give low values 0.979 | locus YGL240W, strain doc1, hits give low values 0.956 | locus YGL248W, strain PDE1, hits give low values 1.02 | locus YGL253W, strain hxk2, hits give low values 0.999 | locus YGR135W, strain pre9, hits give low values 0.978 | locus YGR252W, strain gcn5, hits give low values 0.941 | locus YHR013C, strain ard1, hits give low values 0.981 | locus YHR027C, strain rpn1, hits give low values 0.991 | locus YHR030C, strain SLT2, hits give low values 1.01 | locus YHR079C, strain IRE1 (second series), hits give low values 0.996 | locus YHR094C, strain hxt1, hits give low values 0.998 | locus YHR129C, strain ARP1, hits give low values 1.01 | locus YHR142W, strain chs7, hits give low values 0.963 | locus YHR200W, strain rpn10, hits give low values 0.994 | locus YIL066C, strain RNR3, hits give low values 1.02 | locus YIL073C, strain SPO22, hits give low values 1.09 | locus YIL125W, strain kgd1, hits give low values 0.999 | locus YIR030C, strain dcg1, hits give low values 1.01 | locus YJL092W, strain hpr5, hits give low values 0.986 | locus YJL095W, strain BCK1 (second series), hits give low values 0.961 | locus YJL095W, strain BCK1, hits give low values 1.03 | locus YJL115W, strain asf1, hits give low values 0.981 | locus YJL129C, strain trk1, hits give low values 0.99 | locus YJL134W, strain LCB3, hits give low values 1 | locus YJL154C, strain vps35, hits give low values 0.983 | locus YJL164C, strain tpk1, hits give low values 0.985 | locus YJL166W, strain qcr8, hits give low values 0.979 | locus YJL168C, strain set2, hits give low values 0.994 | locus YJL187C, strain SWE1 (second series), hits give low values 1.01 | locus YJL187C, strain SWE1, hits give low values 0.978 | locus YJR043C, strain POL32, hits give low values 1.01
